Results filed as inconclusive are left out. Activity calls are given as the source filed them. Calls follow the shape of the dose curve; as a rule, active = well fitted cell-killing curve with a large enough effect in the repeat runs; inconclusive = weak or mixed curves, or effect the other way; inactive = no such curve, though single readings can be large or run the other way.
Experiment: qHTS assay for identifying genotoxic compounds that show differential cytotoxicity against isogenic chicken DT40 cell lines with known DNA damage response pathways - Rev3 mutant cell line (AID 743014); also: nearly all actives have a fitted effect of over 55% in size
Conditions: chicken DT40 Rev3-/- viability, CellTiter-Glo, 40 h; series mostly up to 68.4 µM; activity, negative = cytotoxicity: at the top concentration
Description: National Center for Advancing Translational Sciences [NCATS]
NIH Chemical Genomics Center [NCGC]
U.S. Environmental Protection Agency [EPA]
National Institutes of Environmental Health Sciences [NIEHS]
National Toxicology Program [NTP]
U.S. Food and Drug Administration [FDA]
DNA repair pathways play a critical role in cellular homeostasis by repairing DNA damage induced by endogenous processes and xenobiotics. Isogenic chicken DT40 cell lines deficient in different DNA repair pathways can be used to identify genotoxic compounds and aid in characterizing the nature of the DNA damage induced. Two DNA repair-deficient cell lines with disrupted genes, Rad54/Ku70 or Rev3, were used to screen the Tox21 10K compound library. Possible genotoxicity was based on the presence of a significant increase in cytotoxicity in one or more of the DNA repair-deficient cell lines compared to that observed in the parental DNA repair-proficient cell line. CellTiter Glo viability assay (Promega, Madison, WI) was used to measure cell viability in these cells after compound treatment. This assay includes the data from the Rev3 mutant cell line.
Tox21 Assay Protocol Summary:
300 DT40 mutant cells in 5 uL/well were dispensed into white, solid-bottom 1536-well plates using a Multidrop Combi (ThermoFisher Scientific, Waltham, MA) dispenser. After the assay plates were incubated at 37 C/5% CO2 for approximately 0.5 hour, 23 nL of compounds dissolved in DMSO, positive controls or DMSO only was transferred into the assay plate by a pintool work station (Kalypsys, San Diego, CA). The assay plates were incubated at 37 C/5% CO2 for 40 hours. After 5 uL per well of CellTiter-Glo reagent was added into each well of the assay plates, the plates were incubated for 30 min at room temperature and the luminescence intensity of the plates was measured using a ViewLux (PerkinElmer, Shelton, CT) plate reader.
% is scaled to controls: 0 for no effect and ±100 for the full control effect; potency is read from the fitted curve at half-maximal effect.

SMILES	activity, negative = cytotoxicity	Potency
Cc1cc(C)c(S(=O)(=O)O)cc1N=Nc1cc(S(=O)(=O)O)c2ccccc2c1O	-16.3% (inactive)	
SC1CCCC1	6.36% (inactive)	
S=C(S)NCCNC(=S)S	1.16% (inactive)	
CN1CCC(OC(c2ccccc2)c2ccccc2)CC1		12.7 µM (active)
CC(=O)NCCCS(=O)(=O)O		inactive
COC(=O)C(C)=O	1.02% [at 95 µM] (inactive)	
CNS(=O)(=O)Cc1ccc2[nH]cc(CCN(C)C)c2c1	14.6% (inactive)	
CC(C)c1cccc(C(C)C)c1NC(=O)NS(=O)(=O)c1cc(C(C)(C)O)co1	-4.32% (inactive)	
C=CCCCCCC	-1.47% (inactive)	
OCC1CC2CC1C1CCC(CO)C21 (stereo not given)		54.5 µM (active)
CCOc1ccc2[nH]cc(C(=O)NCc3ccccc3)c(=O)c2n1		48.6 µM (active)
CN1CCN(C2=Nc3cc(Cl)ccc3Nc3ccccc32)CC1		26.6 µM (active)
O=C(c1ccc(O)cc1)c1ccc(O)cc1	5.16% (inactive)	
O=C(Cl)c1ccc([N+](=O)[O-])cc1	8.62% (inactive)	
COC(Cc1ccccc1)OC	-3.77% (inactive)	
CN(C)CC/C=C1\c2ccccc2COc2ccccc21		26.6 µM (active)
CC(C)(C)c1ccc(OCC2CO2)cc1 (stereo not given)	-16.9% [at 95 µM] (inactive)	
N#CCCNCCC#N	-1.52% [at 95 µM] (inactive)	
Oc1ccc(O)c2c(O)cccc12	-1.27% (inactive)	
O=C(NN1CCCC1)NS(=O)(=O)c1ccc(Cl)cc1	2.99% (inactive)	

SMILES	activity, negative = cytotoxicity	Potency
Nc1ccc(C(=O)Nc2ccccc2N)cc1		0.422 µM (active)
CC(=O)/C=C/C1C(C)=CCCC1(C)C (stereo not given)	3.58% (inactive)	
CCCCOC(O)CC (stereo not given)	-14.2% (inactive)	
N#CCc1cccc(C(F)(F)F)c1	0.329% (inactive)	
CC(=O)c1c(C)c([N+](=O)[O-])c(C(C)(C)C)c([N+](=O)[O-])c1C	-10.7% (inactive)	
NC[C@H]1O[C@H](O[C@H]2[C@H](O)[C@@H](O[C@H]3O[C@H](CO)[C@@H](O)[C@H](N)[C@H]3O)[C@H](N)C[C@@H]2N)[C@H](O)[C@@H](O)[C@@H]1O	-0.199% [at 31.4 µM] (inactive)	
c1ccc(CNCc2ccccc2)cc1		30.6 µM (active)
CCCCCCCCCCCCC(=O)O	2.75% [at 95 µM] (inactive)	
COCCO	-0.0697% (inactive)	
Oc1ccc2c(c1)OCO2		54 µM (active)
Cn1c(=O)c2c(ncn2CC(O)CO)n(C)c1=O (stereo not given)	14.9% [at 31.4 µM] (inactive)	
CC/C(=C\C(=N/O)C(N)=O)C(C)[N+](=O)[O-] (stereo not given)		24.3 µM (active)
CC(C)=CCCC(C)CC=O (stereo not given)	1.74% (inactive)	
COCCCCCCCCOCCC[Si](C)(O[Si](C)(C)C)O[Si](C)(C)C		6.11 µM (active)
CC[C@]12CCCN3CCc4c(n(c5ccccc45)C(=O)C1)[C@@H]32		4.52 µM (active)
CCCCCCCC/C=C\CCCCCCCC(N)=O	13.4% (inactive)	
CCC(C)N(C)C(=O)c1cc2ccccc2c(-c2ccccc2Cl)n1 (stereo not given)		14 µM (active)
CCOC(=S)SSC(=S)OCC	9.91% (inactive)	
O=S1(=O)c2cccc3cccc(c23)N1CCCN1CCN(c2ccc(F)cc2)CC1		23.7 µM (active)
Cc1cc(O)ccc1N		6.14 µM (active)
